Results taken from PubChem BioAssay AID651658 (Broad Institute, 2012).
The whole screen tested about 340,000 compounds, of which about 5,100 (1.5%) were called active. What follows is part of a selection rich in actives, with near analogues and random picks from the rest. A number with no mark means an inactive call.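 The calls were made as follows: active = mean Tm shift, scaled 0 neutral to 100 positive control, at about 1.3% or above, every replicate too (limit read from the data); inconclusive = no clear call, values can overlap the other calls; inactive = the rest.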

Each molecule was assayed against Fibroblast growth factor 22 (Homo sapiens) (UniProt Q9HCT0) (assay: FGF22 ligand-induced thermal stabilization – biophysical, thermal shift, single point, FGF22 synaptogenesis inhibitor project, primary screen (AID 651658)). Conditions: recombinant FGF22 thermal shift, SYPRO orange fluorescence; at 9.99 µM; active compounds read high; percent of sucrose octasulfate shift, DMSO zero.
Chain of Fibroblast growth factor 22 (Homo sapiens) (Q9HCT0 whole entry, looked up): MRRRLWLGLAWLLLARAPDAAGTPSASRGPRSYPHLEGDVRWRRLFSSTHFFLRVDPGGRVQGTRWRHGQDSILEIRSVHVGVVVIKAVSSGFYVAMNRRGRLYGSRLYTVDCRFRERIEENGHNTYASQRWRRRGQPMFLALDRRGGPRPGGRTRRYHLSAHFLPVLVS

Compound | activity (Tm shift, normalised)
CCC1C(=O)NCCN1C(=O)c1ccc2nc(Cc3ccc(OC)cc3)oc2c1 (stereo not drawn) | 0.064%
O=C(NCc1ccccc1)[C@H]1CCCN1C(=O)[C@H]1CCCN1C(=O)N1CCOCC1 | 0.083%
Cn1cncc1COC(=O)c1ccc(Cl)cc1 | 0.094%
c1ccc2cc3[nH]c(CN4CCCCC4)nc3cc2c1 | -0.01%
CC(C)NC(=O)N(C)C[C@@H]1OCCCC[C@@H](C)Oc2ccc(NC(=O)NC3CCCCC3)cc2C(=O)N([C@@H](C)CO)C[C@@H]1C | -0.284%
CS(=O)(=O)N1CCN(C(=O)CSc2ccccc2)CC1 | -0.196%
Cn1c2ccccc2c(=O)c2c(O)cccc21 | 43.7% (active)
CO[C@H]1CN(C)C(=O)c2ccc(NC(=O)C3CCCC3)cc2OC[C@H](C)N(C(=O)CC2CC2)C[C@@H]1C | 0.031%
CN(C)C(=O)C[C@@H]1CC[C@H]2[C@@H](COC[C@H](O)CN2S(=O)(=O)c2ccccc2)O1 | -0.015%
CNS(=O)(=O)c1ccc(C(=O)NCC(=O)NCCc2ccc3c(c2)OCCO3)cc1 | 0.051%
CCCC#Cc1ccc([C@H]2[C@H]3CN(C(=O)Nc4cccc(F)c4)CC(=O)N3[C@H]2CO)cc1 | 0.366%
COCC(=O)N1CC[C@H]2[C@H](CO)Nc3ccc(-c4ccc(C(=O)N(C)C)cc4)cc3[C@H]21 | -0.374%
N#Cc1c(NC(=O)C2CCCO2)sc2c1CCCCC2 (stereo not drawn) | 0.476%
CCCc1cn(CC[C@H]2CC[C@@H](NS(=O)(=O)c3ccccc3Cl)[C@@H](CO)O2)nn1 | -0.219%
Cn1c(=O)c2cc(S(=O)(=O)NCCC(=O)Nc3ccc(F)cc3F)ccc2n(C)c1=O | 43.3% (active)
CCCNC(=O)N1C[C@@H](O)COC[C@H]2O[C@H](CC(=O)NCCCN3CCOCC3)CC[C@@H]21 | -0.348%
CN(C)CC(=O)N[C@H]1CC[C@@H](CCNC(=O)C2CCCC2)O[C@@H]1CO | 0.021%
O=C(N[C@H]1CC[C@@H](CCNS(=O)(=O)c2ccccc2)O[C@@H]1CO)c1cnccn1 | -0.268%
CCCNC(=O)C[C@@H]1CC[C@H]2[C@@H](COC[C@@H](O)CN2Cc2ccccc2F)O1 | 0.109%
C[C@@H]1CN([C@@H](C)CO)C(=O)Cc2cc(NC(=O)Cc3cn(C)c4ccccc34)ccc2O[C@H]1CN(C)Cc1ccc(C(=O)O)cc1 | 0.077%
Cc1ccc(S(=O)(=O)N(C)C[C@@H]2Oc3c(NC(=O)NC(C)C)cccc3C(=O)N([C@H](C)CO)C[C@H]2C)cc1 | 0.01%
O=C(CC(c1ccccc1)c1ccccc1)NCC(O)c1ccc([N+](=O)[O-])cc1 (stereo not drawn) | -0.099%
COc1ccccc1C(=O)Nn1c(-c2cccs2)nc2ccccc2c1=O | 43.8% (active)
O=S(=O)(ON(c1ccccc1)S(=O)(=O)c1ccccc1)c1ccccc1 | 1.68% (active)

Compound | activity (Tm shift, normalised)
CN1c2ccc(C#Cc3cccnc3)cc2[C@H]2[C@H](CCN2S(=O)(=O)c2ccccc2)[C@@H]1CO | -0.293%
O=C(Nc1ccc(Cl)cc1)Nc1ccc(Oc2cccnc2)nc1 | 0.04%
COc1ccc(-n2c(C)cc(C(=O)COC(=O)c3cc(OC)c(OC)cc3NC(=O)c3cccs3)c2C)cc1 | 43.4% (active)
CC(C)Cn1c(N2CCN(C(=O)/C=C/c3ccccc3)CC2)nc2ccccc21 | -0.183%
CC(CNC(=O)Cn1cnc2c(OCc3ccccc3)ncnc21)c1ccccc1 (stereo not drawn) | -0.208%
COc1ccc(S(=O)(=O)N(CC(=O)N/N=C/c2ccc(C(=O)O)cc2)Cc2ccccc2)cc1OC | -0.204%
OCC1(Cc2ccccc2)CCN(Cc2cc3ccccc3o2)CC1 | 42.4%
Cc1ccccc1NC(=O)Cc1nc(COC(=O)CNC(=O)c2ccc(Cl)cc2Cl)cs1 | 0.003%
CN(C)C(=O)C[C@H]1CC[C@@H](NC(=O)C2CC2)[C@@H](CO)O1 | -0.057%
C[C@H]1CN([C@@H](C)CO)C(=O)c2cccc(NC(=O)Nc3ccccc3)c2O[C@H]1CN(C)S(=O)(=O)c1ccc(Cl)cc1 | -0.286%
COc1cccc(NC(=O)C[C@H]2CC[C@@H]3[C@@H](COc4ccc(NC(=O)C5CCOCC5)cc4C(=O)N3C)O2)c1 | 0.326%
O=C(Nc1ccccc1)Nc1nc2ccccc2s1 | 43.2% (active)
C[C@H](CO)N1C[C@H](C)[C@H](CN(C)Cc2ccc(C(=O)Nc3ccccc3N)cc2)Oc2c(NC(=O)Nc3ccccc3)cccc2C1=O | -0.326%
CCC(C)N(C(=O)COC(=O)C1C(C(=O)OC)=C(C)NC(C)=C1C(=O)OC)C1CCS(=O)(=O)C1 (stereo not drawn) | 43.2% (active)
COCC(=O)N1[C@H](CO)[C@@H](c2ccccc2)C12CN(Cc1cc(F)ccc1F)C2 | -0.224%
COc1cccc(NC(=O)C[C@@H]2CC[C@H]3[C@@H](COc4ccc(NC(=O)C5CCOCC5)cc4C(=O)N3C)O2)c1 | -0.165%
COC(=O)Cc1c(-c2[nH]c3ccccc3c2CC(=O)OC)[nH]c2ccccc12 | -0.112%
C[C@H]1CN([C@@H](C)CO)S(=O)(=O)c2ccc(C3=CCCC3)cc2O[C@H]1CN(C)C(=O)Nc1ccc2c(c1)OCO2 | 1.26% (active)
COc1ccc(S(=O)(=O)Nc2ccc3c(c2)C(=O)N([C@@H](C)CO)C[C@H](C)[C@@H](CN(C)C(=O)Nc2ccc4c(c2)OCO4)OCCCC[C@@H](C)O3)cc1 | 0.801%
CCCc1cc(=O)[nH]c(SCC(=O)Nc2ccc(C(=O)Nc3ccccc3OC)cc2)n1 | -0.412%
CC(=O)N1c2ccc(S(=O)(=O)N3CCCC(C(=O)NCc4ccc(Cl)cc4)C3)cc2CC1C (stereo not drawn) | 0.095%
CO[C@H]1CC[C@@H]2CCOc3c(C#N)cccc3C(=O)N(C)CCCC(=O)N(C)C[C@@H]1O2 | 0.064%
O=C(CN1C(=O)NC2(CCCC2)C1=O)Nc1cc(C(F)(F)F)ccc1N1CCOCC1 | 0.22%
COc1cccc(CNC(=O)C[C@@H]2CC[C@H]3[C@@H](COc4ccc(NC(=O)c5cccs5)cc4C(=O)N3C)O2)c1 | 0.125%
